Hits are enriched below; roughly 7.5% of the tested compounds scored in any of these assays.
B2AR arrestin: qHTS assay of beta-arrestin-biased ligands of beta2-adrenergic receptor | beta-arrestin recruitment to beta2AR, cell-based reporter | actives 0.02% (n = 330,000) | Potency, µM (series often up to 46.1 µM), for inactives: at the top dose activation, usual class: activators | Beta-2 adrenergic receptor (Homo sapiens), P07550;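 further: potency means the concentration at half of the fitted maximal effect; 0% = DMSO controls and full agonism = EC100 isoproterenol or metaproterenol; nearly all actives have a fitted effect of over 65% in size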
VP16 counter: VP16 counterscreen qHTS for inhibitors of ROR gamma transcriptional activity; Drosophila S2 Gal4-VP16 UAS-luciferase, luminescence, 20 h; AID 2546, 2010; actives 3.5% (n = 310,000); Potency, µM (series often up to 53.6 µM), for the others: at the top dose activity, negative = inhibition, actives largely listed as inhibitors;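 further: Gal4-VP16 expression switched on by copper sulfate through the metallothionein promoter; potency means the concentration at half of the fitted maximal effect; nearly all actives have a fitted effect of over 50% in size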
RORgamma inh: qHTS for inhibitors of ROR gamma transcriptional activity | Potency, µM (series often up to 53.6 µM), for the others: at the top dose activity change, negative = inhibition, hits mostly inhibitors | actives 5.4% (n = 310,000) | Drosophila S2 Gal4-RORgamma UAS-luciferase reporter, 20 h; further: potency means the concentration at half of the fitted maximal effect; nearly all actives have a fitted effect of over 60% in size
Target sequence (P51450 whole entry, looked up, the tested form may be a part): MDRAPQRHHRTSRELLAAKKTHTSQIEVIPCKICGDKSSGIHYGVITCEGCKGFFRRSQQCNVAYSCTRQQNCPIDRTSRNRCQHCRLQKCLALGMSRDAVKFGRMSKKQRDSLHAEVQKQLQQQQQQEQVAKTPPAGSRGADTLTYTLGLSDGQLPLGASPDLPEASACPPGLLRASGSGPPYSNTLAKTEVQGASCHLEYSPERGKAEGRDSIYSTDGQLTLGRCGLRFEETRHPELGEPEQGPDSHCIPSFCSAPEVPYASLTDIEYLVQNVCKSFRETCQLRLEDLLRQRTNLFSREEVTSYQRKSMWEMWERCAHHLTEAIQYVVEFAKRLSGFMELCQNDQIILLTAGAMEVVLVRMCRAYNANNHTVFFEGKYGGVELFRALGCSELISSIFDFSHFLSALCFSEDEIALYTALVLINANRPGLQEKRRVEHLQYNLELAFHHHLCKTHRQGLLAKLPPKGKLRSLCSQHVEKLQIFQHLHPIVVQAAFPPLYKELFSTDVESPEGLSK
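Using a luciferase readout, inhibitors were identified by reduced reporter activity in Drosophila cells coexpressing a copper-inducible Gal4–ROR gamma fusion and UAS-driven Photinus luciferase, incubated 20 hr after 700 uM copper sulfate.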
ELG1 DNA repair: qHTS screen for small molecules that inhibit ELG1-dependent DNA repair in human embryonic kidney (HEK293T) cells expressing luciferase-tagged ELG1. Potency, µM (series often up to 46.1 µM), for the others: at the top dose activity change, negative = inhibition, actives largely listed as inhibitors. actives 2.3% (n = 330,000). HEK293T ELG1-luciferase reporter, luminescence, 16 h; DNA damage induced by 5-fluorouridine. AID 504467, 2011; further: potency means the concentration at half of the fitted maximal effect; nearly all actives have a fitted effect of over 55% in size
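DMSO vehicle served as the neutral condition. Each well held 2,000 cells given 5-fluorouridine plus compound; after 16 hr at 37 °C/5% CO2, ONE-Glo was added and luciferase measured 30 min later.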
TSHR antag: Antagonists of the Thyroid Stimulating Hormone Receptor: HTS campaign. Thyrotropin receptor (Homo sapiens), P16473. TSHR-expressing cells, TSH-stimulated cAMP HTRF, 2 h; active compounds read low. activity change, negative = inhibition, % at 11.5 µM. actives 0.2% (n = 330,000). AID 504810, 2011;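 active means activity change below a set negative limit, meaning inhibition stronger than a set level, cut at about -70% in these data; inconclusive means activity change between two set negative limits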
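Inhibition of cAMP made by TSHR-expressing cells under TSH stimulation (4nM final, EC80; 2 h, 37 deg C) is quantified with a one-step lysis HTRF kit, anti-cAMP cryptate versus cAMP-d2.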
Active calls of the source: *; ? = inconclusive; nt = no result given; [ ] = remark or other dose. Unless noted, the call rests on the fitted dose curve; in most records, active means well fitted curve in the direction sought with a large enough effect; inconclusive means small, poorly fitted or top-dose-only effect, or another doubt; inactive means no such curve, though single readings can be large; an effect the other way counts as inactive or inconclusive. Unless noted, on the % scale 0 is the no-effect control and ±100 the full control effect.

SMILES | B2AR arrestin | VP16 counter | RORgamma inh | ELG1 DNA repair | TSHR antag
CCCCn1c2c(c(=N)c3ccccc31)CCC2 | -1% | 3% | 0% | 1.6µM* | 1
O=C(COC(=O)C12CC3CC(CC(C3)C1)C2)Nc1ccc([N+](=O)[O-])cc1Cl | 0% | -3% | 2% | 21µM* | -3
Cc1nn(CC(=O)N2CCN(c3ccccn3)CC2)c(=O)c2cc3sccc3n12 | 0% | -1% | -5% | ? | 0
CC(C)CCCC(C)C1CCC2C3CC(=O)[C@H]4CC(O)CC[C@]4(C)C3CC[C@@]12C (some centres undefined) | nt | -8% | -4% | nt | nt
CN1CCN(c2ncnc3ccc(-c4cccnc4)cc23)CC1 | nt | -4% | 17% | nt | nt
CN(c1ccccc1)c1nc(-n2ccnc2)nc(-n2ccnc2)n1 | 0% | -4% | -12% | -25% | -2
Oc1cc2c(cc1O)[C@@H]1c3ccc(O)c(O)c3OC[C@]1(O)C2 | nt | -7% | -29% | nt | nt
COCCNC(=S)Nc1ccccn1 | 0% | ? | 18µM* | 2% | 9
CCOC(=O)c1cc(NC(=O)c2ccoc2C)cc(C(=O)OCC)c1 | 0% | -11% | 5% | 9.2µM* | 8
Cc1nnc(NC(=O)c2ccc3ccccc3n2)s1 | 5% | 7.1µM* | 2.8µM* | ? | 1
COC(=O)C1=C[C@@H](C(=O)OC)[C@H]2C3=C(C(=O)[C@@]2(C)NC(=O)c2ccccc2)[C@H](C)C(C(=O)OC)=C(C(=O)OC)[C@@H]3C1 | nt | 0% | 0% | nt | nt
CC(C)C[C@H](NC(=O)c1nc[nH]c1C(=O)N1CCN(C(=O)OC(C)(C)C)CC1)C(=O)OCc1ccccc1 | 0% | ? | 8.9µM* | 4% | -12
O=[N+]([O-])c1cc(-c2nnc(Nc3ccc(O)cc3)c3ccccc23)ccc1N1CCOCC1 | 0% | ? | 36% | 18µM* | -4
COc1ccc(C(=O)Oc2cccc(Nc3ncnc4ccccc34)c2)cc1OC | 0% | ? | -9% | 16µM* | -32
CC1C(=O)CC2C3(C)CCC2(C(C)C(=O)O)C(=O)C13 (centres undefined) | nt | -4% | 0% | nt | nt
COc1cccc(/C=C/C(=C2/C(=O)N(c3ccccc3)N=C2C)c2ccccc2)c1OC | -1% | ? | -9% | 7.3µM* | 22
Cc1cccc(NC(=O)c2nc[nH]c2C(=O)NC2CCN(C(=O)OC(C)(C)C)CC2)c1 | 0% | nt | nt | 26µM* | -10
COc1ccc(/C=N/NC(=O)CN2CCCc3ccccc32)c(OC)c1 | 0% | -2% | 13% | 23% | -3
C/C(=C\c1ccc(Cl)cc1)C(=O)c1c(C)cc(C)[nH]c1=O | 0% | -11% | -28% | ? | -5
COC(=O)N/N=C/c1cn(CCCOc2ccccc2)c2ccccc12 | 0% | -19% | 17% | 16µM* | 52
COc1cc(CC(NC(C)=O)C(=O)NC2CCN(c3nc(C)cc(C)c3C#N)CC2)cc(OC)c1 (centres undefined) | 0% | -9% | -11% | -10% | -6
CCCCn1c(-c2cc(Cl)ccc2OC)n[nH]c1=S | nt | 10µM* | 3.2µM* | nt | nt
O=C(/C(N=Nc1cccc(C(F)(F)F)c1)=C(/O)c1cccs1)C(F)(F)F | 0% | ? | ? | 2% | -9
COCCNC(=S)Nc1ccc(Cl)c(Cl)c1 | 0% | ? | 10µM* | -3% | -3
COc1ccc(C(=O)NC(=S)NCc2cccnc2)cc1Cl | 0% | ? | 11µM* | ? | 1
SMILES | B2AR arrestin | VP16 counter | RORgamma inh | ELG1 DNA repair | TSHR antag
CCCOc1ccccc1C1NC(=O)NC(C)=C1C(=O)OCc1ccccc1 (centres undefined) | 0% | ? | 1% | 16µM* | -22
Cc1cc(C)cc(NC(=S)N(CCN(C)C)C(C)c2cccnc2)c1 (centres undefined) | 0% | 0%[10 µM] | 11µM* | -6% | -1
Cc1ccc(S(=O)(=O)NNC(=O)c2ccccc2O)cc1 | 0% | 4% | 11µM* | -4% | 0
COc1ccc2c(C)nc(Nc3nc(C)cc(C)n3)nc2c1 | ? | 1.3µM* | 0.25µM* | ? | -20
C=CC[C@@H](CC(=O)N[C@@H](CO)Cc1ccccc1)C(=O)N[C@H](COC(=O)[C@@H](CC=C)CC(=O)OC(C)(C)C)Cc1c[nH]c2ccccc12 | 0% | nt | nt | 21µM* | -15
COc1ccc(CCNC2=C(Cl)C(=O)N(CCc3ccc(OC)c(OC)c3)C2=O)cc1OC | 1% | -5% | 6% | 13µM* | -74*

Screening data from PubChem BioAssay.
